An excerpt weighted towards active compounds, which were near 4% of everything screened.
LMP1 NFkB inh – EBV LMP1-driven NF-kappaB luciferase reporter inhibitors, primary screen, cell-based, luminescence, single point | LMP1-induced NF-kappaB luciferase reporter cells | inhibition, % at 12.5 µM | hit rate 0.69% among 350,000 | AID 504558, 2011; in the data active = inhibition above about 41%; inconclusive = no clear call, values can overlap the other calls
MITF TRPM1 inh – inhibitors of MITF-dependent TRPM1 promoter reporter, primary screen, cell-based, SK-MEL-5, single point, luciferase; SK-MEL-5 TRPM1 promoter luciferase, 24 h; inhibition, % at 12.5 µM; hit rate 0.83% among 330,000;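 active = mean inhibition across replicates of 60% or more, whatever share of single replicates reaches that level; inconclusive = some that reach 60%, reason not given; inactive = mean inhibition across replicates below 60%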
Statin myotox sup – suppressors of statin myotoxicity in C2C12 myotubes, primary screen, cell-based, single point, plate reader; C2C12 myotubes + simvastatin, ATP luminescence, 48 h; scaled: DMSO 0, geranylgeraniol control 100; rescue of ATP level, % at 7.49 µM; hit rate 0.78% among 330,000; AID 602340, 2012;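 active = mean ATP rescue above about 67%, or every replicate alone reaching that limit, limit read from the data, passing the limit was not always enough; inconclusive = no clear call, values can overlap the other calls; inactive = mean under the limit and some replicate under it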;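 also: myotubes were challenged with 10 µM simvastatin during compound exposure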
esBAF inh – Bmi1 luciferase reporter increase in mESCs, primary screen, esBAF inhibitor project, mouse ES cells, Bmi1 luciferase knock-in, single point. 24 h; 100% = twice the neutral-well signal. reporter increase, % at 12.5 µM. hit rate 2% among 350,000. AID 602393, 2012; in the data active = activation above about 40%; inconclusive = no clear call, values can overlap the other calls;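 also: a rise in the Bmi1 reporter signal indicates esBAF inhibition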
Wnt act – Wnt/beta-catenin pathway activators, primary screen, cell-based, plate reader, single point; Wnt/beta-catenin reporter cell assay, activator; activation, % at 9.35 µM; hit rate 1.2% among 300,000; AID 743398, 2014; in the data active = activation above about 30%, passing the limit was not always enough; inconclusive = no clear call, values can overlap the other calls
MITF TRPM1 HTS – activators of MITF-driven TRPM1 promoter reporter, primary screen, cell-based, SK-MEL-5, luciferase, single point | SK-MEL-5 TRPM1-promoter luciferase, 24 h; % of positive control, neutral wells = 0 | activation, % at 12.5 µM | hit rate 0.75% among 300,000;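 active = mean activation of at least 80% with every replicate also reaching 80%; inconclusive = mean reaches 80% but some replicate falls short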
Each line names hits and unclear results; the compound was inactive in the other large screens.

COCCn1c(SCC(=O)NCc2ccco2)nnc1-c1c[nH]c2ccccc12	LMP1 NFkB inh 73
COc1ccc(-c2nnc(NC(=O)C3CC3)o2)cc1	none (no result: Statin myotox sup, esBAF inh)
Cc1cccc(C(=O)Nc2nnc(S(=O)(=O)N3CCC(C)CC3)s2)c1	none
Brc1ccccc1/C=N/Nc1ccccn1	none (no result: Statin myotox sup, esBAF inh)
O=C(Nc1ccc2c(c1)nc1n2CCSC1)c1ccco1	LMP1 NFkB inh 45.1 (no result: MITF TRPM1 HTS)
O=C(COc1cccnc1[N+](=O)[O-])Nc1cccc(Br)c1	esBAF inh 63
COc1ccc(C(=O)/C=C/C(=O)N(Cc2ccc3c(c2)OCO3)C(C(=O)NC2CCCCC2)c2ccncc2)c(O)c1 (configuration not stated)	none
Fc1ccccc1CSc1ncnc2c1oc1ccccc12	esBAF inh 41.7
CCN(C(=O)C=Cc1ccco1)c1ccccc1	Wnt act 204
O=C(/C=C/c1ccncc1)c1ccc2c(c1)OCCO2	none (no result: Statin myotox sup, esBAF inh)
OC(c1ccc(F)cc1)c1ncc(-c2ccc3ccccc3c2)[nH]1 (configuration not stated)	esBAF inh 76 (no result: LMP1 NFkB inh, MITF TRPM1 inh, MITF TRPM1 HTS)
Cc1ccc(CN(C)C(=O)c2cc(COc3ccc(F)cc3Cl)on2)o1	esBAF inh 60
C=CCN=C(NC#N)SCC(=O)c1cccc(OC)c1	Statin myotox sup 112
CNc1cncc(-c2ccc(OC)cc2)n1	esBAF inh 41 (no result: LMP1 NFkB inh, MITF TRPM1 inh, MITF TRPM1 HTS)
O=C1C2ON(c3ccccc3)C(c3ccncc3)C2C(=O)N1c1ccc(Br)cc1 (configuration not stated)	none (no result: Wnt act)
COc1ccc(/C=C/c2ccncc2)cc1	esBAF inh 52.6, Wnt act 45.7
CCOC(=O)C1CCN(C(=O)/C=C/c2ccccc2)CC1	Wnt act 44.9 (no result: Statin myotox sup, esBAF inh)
CCCCn1c(N)c(N(CC(C)C)C(=O)c2cnccn2)c(=O)[nH]c1=O	none (no result: esBAF inh)
CC(C)c1nnc(NC(=O)CSc2ncn[nH]2)s1	none (no result: Wnt act)
CCCCn1c(=O)c(C(=O)c2ccccc2)nc2ccccc21	none (no result: Wnt act)
O=C1CNC(=S)N1Cc1ccc(F)cc1	none (no result: Wnt act)
COc1cccc(NC(=O)CSc2nnc(-c3ccc(C)cc3)o2)c1	esBAF inh 60
O=C1c2ccccc2C(=O)C1c1ccc(Br)cc1	none
COC(=O)c1cccc(C23CC4(C2)[C@H](CN(Cc2ccc(C(F)(F)F)cc2)[C@@H]4c2ccccc2)C3c2ccccc2)c1 (some centres not stated)	none (no result: Wnt act)
O=C(Nc1cccc(F)c1)c1ccc(-c2ccccc2Cl)o1	esBAF inh 75.2 (no result: Wnt act)
Cc1ccccc1C(=O)c1ccccc1C(=O)c1ccccc1	none
C=CCNC(=O)C1CCN(S(=O)(=O)c2ccc(Br)cc2)CC1	none (no result: Wnt act)
Cc1ccc(NC(=O)C2=C(c3ccccc3)S(=O)(=O)CCS2(=O)=O)cc1	LMP1 NFkB inh 93, MITF TRPM1 inh 95 (no result: Statin myotox sup, esBAF inh)
O=C(C[C@H]1CC[C@H](NC(=O)Nc2cc(F)ccc2F)[C@H](CO)O1)NCc1ccc2c(c1)OCO2	none (no result: LMP1 NFkB inh, MITF TRPM1 inh, Wnt act, MITF TRPM1 HTS)
C[C@@H]1CN([C@H](C)CO)C(=O)Cc2cc(NS(=O)(=O)c3cn(C)cn3)ccc2O[C@H]1CN(C)Cc1ccc(C(=O)O)cc1	none (no result: LMP1 NFkB inh, MITF TRPM1 inh, Wnt act, MITF TRPM1 HTS)
COC(=O)c1sccc1NC(=O)Nc1ccc(F)cc1	none (no result: Statin myotox sup, esBAF inh)
CC1CN(C(=O)CNC(=O)Cc2cccc3ccccc23)CC(C)O1 (configuration not stated)	none
CCN(CC)C(=O)Cn1cc(C(=O)C(=O)Nc2ccc3c(c2)OCCO3)c2ccccc21	esBAF inh 60.4, MITF TRPM1 HTS 82.0
COc1n[nH]c(C(=O)Nc2nc3ccccc3s2)c1[N+](=O)[O-]	Wnt act 53 (no result: Statin myotox sup, esBAF inh)
O=C(NCC1CCCO1)c1cc(-c2ccc(Cl)cc2Cl)on1 (configuration not stated)	Wnt act 37 (no result: MITF TRPM1 HTS)
CC(C)Oc1ccc(S(=O)(=O)N2CCOCC2)cc1NC(=O)Cc1c(F)cccc1Cl	none

Screening results (PubChem BioAssay)
